# From article PMC12820563, “FoxP3 forms a head-to-head dimer in vivo and stabilizes its multimerization on adjacent microsatellites”
# Over roughly 16,000 sequences, “rpm ratio (pull-down/input)” has its median near 0.94; the highest 2% begin near 1.7. This is one part of a sample in which the highest values are shown more often than they occur.
# Target: T1, MBP-FoxP1dN (Mus musculus, UniProt P58462 326-579)
# T1 sequence: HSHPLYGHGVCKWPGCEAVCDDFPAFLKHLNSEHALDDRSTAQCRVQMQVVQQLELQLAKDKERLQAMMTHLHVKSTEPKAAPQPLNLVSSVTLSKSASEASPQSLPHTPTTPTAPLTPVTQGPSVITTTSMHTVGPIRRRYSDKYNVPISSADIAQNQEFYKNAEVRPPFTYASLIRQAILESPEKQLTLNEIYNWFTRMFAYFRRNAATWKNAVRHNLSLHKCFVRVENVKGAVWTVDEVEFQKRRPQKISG
# Test: PD-seq (MBP pull-down with sequencing); 20 mM Tris-HCl pH 7.5, 100 mM NaCl, 1.5 mM MgCl2, 0.4 uM protein, 0.1 uM dsDNA library, 30 min, room temperature, amylose pull-down; high values mean tight binding
# Conditions: protein: recombinant; tags: His6-MBP; chain copies: 2; dsDNA, one strand shown
# How it was run: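 A degenerate double-stranded DNA library, filled in with Klenow, was added at 0.1 µM to 0.4 µM His6-MBP-tagged mouse FoxP3 or FoxP1 fragment lacking the N-terminus, expressed in E. coli. Incubation lasted 30 min at room temperature in Tris pH 7.5 buffer with NaCl and MgCl2, after which complexes were collected on amylose resin, washed three times, digested with proteinase K to free the DNA, barcoded by PCR and sequenced by Illumina. Binding is the pooled-replicate reads-per-million enrichment of pull-down over input.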
row,Sequence,binding signal
1,GATGATTGTTCTCCCAGCTGATGAATTTTTCGCGTCGAGTAAACAAATTTTCCTAATCTTTCTGTTCAAGCGCCATCTAC,1.01 RPM ratio (pull-down/input)
2,GATGATTGTTCTCCCAGCTGATGAATTGATATTGTCGAGTAAACAAATTTTCCTAATCTTTCTGTTCAAGCGCCATCTAC,2.35 RPM ratio (pull-down/input)
3,GATGATTGTTCTCCCAGCTGATGAATTCTATTGATCGAGTAAACAAATTTTCCTAATCTTTCTGTTCAAGCGCCATCTAC,2.09 RPM ratio (pull-down/input)
4,GATGATTGTTCTCCCAGCTGATGAATTTTGTTTATCGAGTAAACAAATTTTCCTAATCTTTCTGTTCAAGCGCCATCTAC,2.61 RPM ratio (pull-down/input)
5,GATGATTGTTCTCCCAGCTGATGAATTTTTGTGGTCGAGTAAACAAATTTTCCTAATCTTTCTGTTCAAGCGCCATCTAC,1.23 RPM ratio (pull-down/input)
6,GATGATTGTTCTCCCAGCTGATGAATTAATAATCTCGAGTAAACAAATTTTCCTAATCTTTCTGTTCAAGCGCCATCTAC,1.06 RPM ratio (pull-down/input)
7,GATGATTGTTCTCCCAGCTGATGAATTTACCAAATCGAGTAAACAAATTTTCCTAATCTTTCTGTTCAAGCGCCATCTAC,1.65 RPM ratio (pull-down/input)
8,GATGATTGTTCTCCCAGCTGATGAATTTCTATTTTCGAGTAAACAAATTTTCCTAATCTTTCTGTTCAAGCGCCATCTAC,2.01 RPM ratio (pull-down/input)
9,GATGATTGTTCTCCCAGCTGATGAATTGTTGCTCTCGAGTAAACAAATTTTCCTAATCTTTCTGTTCAAGCGCCATCTAC,1.39 RPM ratio (pull-down/input)
10,GATGATTGTTCTCCCAGCTGATGAATTGCTTATATCGAGTAAACAAATTTTCCTAATCTTTCTGTTCAAGCGCCATCTAC,1.34 RPM ratio (pull-down/input)
11,GATGATTGTTCTCCCAGCTGATGAATTGTTCGTTTCGAGTAAACAAATTTTCCTAATCTTTCTGTTCAAGCGCCATCTAC,1.15 RPM ratio (pull-down/input)
12,GATGATTGTTCTCCCAGCTGATGAATTATGATGGTCGAGTAAACAAATTTTCCTAATCTTTCTGTTCAAGCGCCATCTAC,1.1 RPM ratio (pull-down/input)
13,GATGATTGTTCTCCCAGCTGATGAATTCTGTTAGTCGAGTAAACAAATTTTCCTAATCTTTCTGTTCAAGCGCCATCTAC,1.29 RPM ratio (pull-down/input)
14,GATGATTGTTCTCCCAGCTGATGAATTAATATTGTCGAGTAAACAAATTTTCCTAATCTTTCTGTTCAAGCGCCATCTAC,2.15 RPM ratio (pull-down/input)
15,GATGATTGTTCTCCCAGCTGATGAATTAAATCAATCGAGTAAACAAATTTTCCTAATCTTTCTGTTCAAGCGCCATCTAC,1.01 RPM ratio (pull-down/input)
16,GATGATTGTTCTCCCAGCTGATGAATTGCGGCTATCGAGTAAACAAATTTTCCTAATCTTTCTGTTCAAGCGCCATCTAC,1.02 RPM ratio (pull-down/input)
17,GATGATTGTTCTCCCAGCTGATGAATTCTGTAAATCGAGTAAACAAATTTTCCTAATCTTTCTGTTCAAGCGCCATCTAC,1.18 RPM ratio (pull-down/input)
18,GATGATTGTTCTCCCAGCTGATGAATTCACGGGTTCGAGTAAACAAATTTTCCTAATCTTTCTGTTCAAGCGCCATCTAC,0.766 RPM ratio (pull-down/input)

row,Sequence,binding signal
1,GATGATTGTTCTCCCAGCTGATGAATTGTGATGCTCGAGTAAACAAATTTTCCTAATCTTTCTGTTCAAGCGCCATCTAC,1.54 RPM ratio (pull-down/input)
2,GATGATTGTTCTCCCAGCTGATGAATTTTCCACTTCGAGTAAACAAATTTTCCTAATCTTTCTGTTCAAGCGCCATCTAC,0.903 RPM ratio (pull-down/input)
3,GATGATTGTTCTCCCAGCTGATGAATTAAACAGGTCGAGTAAACAAATTTTCCTAATCTTTCTGTTCAAGCGCCATCTAC,1.21 RPM ratio (pull-down/input)
4,GATGATTGTTCTCCCAGCTGATGAATTATCGGCTTCGAGTAAACAAATTTTCCTAATCTTTCTGTTCAAGCGCCATCTAC,0.859 RPM ratio (pull-down/input)
5,GATGATTGTTCTCCCAGCTGATGAATTTGATTTATCGAGTAAACAAATTTTCCTAATCTTTCTGTTCAAGCGCCATCTAC,1.23 RPM ratio (pull-down/input)
6,GATGATTGTTCTCCCAGCTGATGAATTACAAAATTCGAGTAAACAAATTTTCCTAATCTTTCTGTTCAAGCGCCATCTAC,1.37 RPM ratio (pull-down/input)
7,GATGATTGTTCTCCCAGCTGATGAATTTGTTATTTCGAGTAAACAAATTTTCCTAATCTTTCTGTTCAAGCGCCATCTAC,2.17 RPM ratio (pull-down/input)
8,GATGATTGTTCTCCCAGCTGATGAATTATGTGTATCGAGTAAACAAATTTTCCTAATCTTTCTGTTCAAGCGCCATCTAC,1.92 RPM ratio (pull-down/input)
9,GATGATTGTTCTCCCAGCTGATGAATTTTGATATTCGAGTAAACAAATTTTCCTAATCTTTCTGTTCAAGCGCCATCTAC,1.19 RPM ratio (pull-down/input)
10,GATGATTGTTCTCCCAGCTGATGAATTTGTTGTCTCGAGTAAACAAATTTTCCTAATCTTTCTGTTCAAGCGCCATCTAC,2.42 RPM ratio (pull-down/input)
11,GATGATTGTTCTCCCAGCTGATGAATTGGCGATTTCGAGTAAACAAATTTTCCTAATCTTTCTGTTCAAGCGCCATCTAC,0.865 RPM ratio (pull-down/input)
12,GATGATTGTTCTCCCAGCTGATGAATTTCTGCAATCGAGTAAACAAATTTTCCTAATCTTTCTGTTCAAGCGCCATCTAC,1.1 RPM ratio (pull-down/input)
13,GATGATTGTTCTCCCAGCTGATGAATTGACAGGATCGAGTAAACAAATTTTCCTAATCTTTCTGTTCAAGCGCCATCTAC,1.1 RPM ratio (pull-down/input)
14,GATGATTGTTCTCCCAGCTGATGAATTCTTATGTTCGAGTAAACAAATTTTCCTAATCTTTCTGTTCAAGCGCCATCTAC,1.21 RPM ratio (pull-down/input)
15,GATGATTGTTCTCCCAGCTGATGAATTCATCGCCTCGAGTAAACAAATTTTCCTAATCTTTCTGTTCAAGCGCCATCTAC,0.873 RPM ratio (pull-down/input)
16,GATGATTGTTCTCCCAGCTGATGAATTAGTTATATCGAGTAAACAAATTTTCCTAATCTTTCTGTTCAAGCGCCATCTAC,1.07 RPM ratio (pull-down/input)
17,GATGATTGTTCTCCCAGCTGATGAATTTTTATCATCGAGTAAACAAATTTTCCTAATCTTTCTGTTCAAGCGCCATCTAC,1.36 RPM ratio (pull-down/input)
